From PubChem BioAssay (NCI)
This is part of a sample that, as a whole, favours compounds with a hit. Of some 79,000 tested, about 15% had one in any assay. Values without a mark were called inactive. The source made the active and inactive calls. Cut-off read from the data, not from the text of the source: active = growth inhibition above about 70%; inactive = the rest.

Key:
[1] = NCI Yeast Anticancer Drug Screen. Data for the rad52 strain (AID 147);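 note: 0% = growth of vehicle-treated control cultures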; settings: S. cerevisiae rad52 mutant growth inhibition, active compounds read high
Outline: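 Vehicle-treated cultures served as the reference for growth inhibition of compound-exposed yeast bearing a DNA repair mutation.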

[2] = NCI Yeast Anticancer Drug Screen. Data for the wt1 strain (AID 149);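 note: 0% = growth of vehicle-treated wt1 cultures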; settings: S. cerevisiae wt1 strain (SPY 50644) growth inhibition, active compounds read high
Outline: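 Each compound is tested on wt1 yeast and the loss of growth versus vehicle gives the inhibition value.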

[3] = NCI Yeast Anticancer Drug Screen. Data for the rad50EPP+ strain (AID 151);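 note: 0% = growth of vehicle-treated control cultures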; settings: S. cerevisiae rad50 mutant strain, active compounds read high
Outline: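 In this screen, rad50EPP+ yeast were exposed to compounds. Growth inhibition was scored against vehicle-treated controls.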

[4] = NCI Yeast Anticancer Drug Screen. Data for the mgt1 strain (AID 153); settings: S. cerevisiae mgt1 mutant growth inhibition, active compounds read high
Outline: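 mgt1 strain exposed; growth vs vehicle control recorded as inhibition.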

[5] = NCI Yeast Anticancer Drug Screen. Data for the rad50 strain (AID 155);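 note: 0% = growth of vehicle-only cultures of the same strain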; settings: S. cerevisiae rad50 strain growth inhibition, active compounds read high
Outline: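 Vehicle-treated cultures provide the reference for the growth inhibition reported for compound-exposed, repair-deficient yeast.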

[6] = NCI Yeast Anticancer Drug Screen. Data for the mec2-1 strain (AID 157); settings: S. cerevisiae mec2-1 strain, active compounds read high
Outline: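 Vehicle-treated cultures served as reference for growth inhibition of compound-exposed mec2-1 yeast.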

[7] = NCI Yeast Anticancer Drug Screen. Data for the rad14 strain (AID 159);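 note: 0% = growth of vehicle-treated control cultures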; settings: S. cerevisiae rad14 strain growth inhibition, active compounds read high
Outline: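 Inhibition of growth is reported for a repair-deficient yeast mutant following compound treatment, calculated relative to cultures that received vehicle.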

[8] = NCI Yeast Anticancer Drug Screen. Data for the sgs1 mgt1 strain (AID 161);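 note: 0% = growth of cultures given vehicle only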; settings: S. cerevisiae sgs1 mgt1 strain, active compounds read high
Outline: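 Test agents were incubated with a DNA-repair-mutant yeast strain. Growth was then read and compared against vehicle-treated controls.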

[9] = NCI Yeast Anticancer Drug Screen. Data for the CLN2oe strain (AID 163);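 note: 0% = growth of vehicle-only control cultures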; settings: S. cerevisiae CLN2oe strain, active compounds read high
Outline: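 Inhibition relative to vehicle-treated yeast is reported. Cells: strain with genetic alteration in cell-cycle control, grown with compound.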

[10] = NCI Yeast Anticancer Drug Screen. Data for the cln2 rad14 strain (AID 165);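 note: 0% = growth equal to vehicle treated cultures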; settings: S. cerevisiae cln2 rad14 strain, active compounds read high
Outline: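 Each compound was tested on cln2 rad14 yeast. Inhibition of growth was calculated against vehicle-exposed controls.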

[11] = NCI Yeast Anticancer Drug Screen. Data for the bub3 strain (AID 167); settings: S. cerevisiae bub3 mutant strain, active compounds read high
Outline: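 Mutant yeast screening strain plus compound; vehicle-treated cultures serve as the 0% inhibition reference.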

[12] = NCI Yeast Anticancer Drug Screen. Data for the wt2 strain (AID 169); settings: S. cerevisiae wt2 strain growth inhibition, active compounds read high
Outline: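 Inhibition of yeast growth was determined after compound treatment, normalised to controls receiving only vehicle.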

[13] = NCI Yeast Anticancer Drug Screen. Data for the mlh1 strain (AID 171);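 note: 0% = growth of vehicle-treated control cultures of the same strain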; settings: S. cerevisiae mlh1 strain growth inhibition, active compounds read high
Outline: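 Vehicle-normalised growth inhibition of a repair- or checkpoint-altered yeast strain following compound treatment.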

[14] = NCI Yeast Anticancer Drug Screen. Data for the sgs1 strain (AID 173);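 note: 0% = growth of vehicle-only control cultures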; settings: S. cerevisiae sgs1 mutant, active compounds read high
Outline: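 Screen format: yeast with repair or checkpoint alterations, compound exposure, growth read relative to vehicle.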

[15] = NCI Yeast Anticancer Drug Screen. Data for the mlh1 rad18 strain (AID 175); settings: S. cerevisiae mlh1 rad18 strain growth inhibition, active compounds read high
Outline: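 Vehicle-treated cultures served as the reference for growth inhibition in a yeast strain carrying DNA damage repair alterations exposed to each compound.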

[16] = NCI Yeast Anticancer Drug Screen. Data for the rad18 strain (AID 177); settings: S. cerevisiae rad18 mutant growth inhibition, active compounds read high
Outline: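 Test articles were incubated with altered yeast defective in DNA damage repair. Results are given as inhibition of growth versus vehicle.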

[17] = at 5.0 µM (retest, dose inferred, filed as 0.5)
[18] = at 50.0 µM (retest, dose inferred, filed as 5.0)

COc1ccc([N+](=O)[O-])c2c(NCCCN(C)C)c3ccccc3nc12
growth inhibition ([1]; at 1.2 µM): 15%
growth inhibition ([1]; at 3.7 µM): 30%
growth inhibition ([1]; at 11.0 µM): 58%
growth inhibition ([1]; at 33.0 µM): 72% (active)
growth inhibition ([1]; at 100.0 µM): 89% (active)
growth inhibition ([2]; at 1.2 µM): 1%
growth inhibition ([2]; at 3.7 µM): 1%
growth inhibition ([2]; at 11.0 µM): 3%
growth inhibition ([2]; at 33.0 µM): 9%
growth inhibition ([2]; at 100.0 µM): 23%
growth inhibition ([3]; at 1.2 µM): -3%
growth inhibition ([3]; at 3.7 µM): 3%
growth inhibition ([3]; at 11.0 µM): 13%
growth inhibition ([3]; at 33.0 µM): 22%
growth inhibition ([3]; at 100.0 µM): 45%
growth inhibition ([4]; at 1.2 µM): 2%
growth inhibition ([4]; at 3.7 µM): 2%
growth inhibition ([4]; at 11.0 µM): 6%
growth inhibition ([4]; at 33.0 µM): 10%
growth inhibition ([4]; at 100.0 µM): 42%
growth inhibition ([5]; at 1.2 µM): 5%
growth inhibition ([5]; at 3.7 µM): -1%
growth inhibition [5, 17]: 16%
growth inhibition ([5]; at 11.0 µM): 11%
growth inhibition ([5]; at 33.0 µM): 50%
growth inhibition [5, 18]: 90% (active)
growth inhibition ([5]; at 50.0 µM): 49.1%
growth inhibition ([5]; at 100.0 µM): 71% (active)
growth inhibition ([6]; at 1.2 µM): 4%
growth inhibition ([6]; at 3.7 µM): 4%
growth inhibition [6, 17]: -3%
growth inhibition ([6]; at 11.0 µM): 12%
growth inhibition ([6]; at 33.0 µM): 47%
growth inhibition [6, 18]: 99% (active)
growth inhibition ([6]; at 50.0 µM): 12.9%
growth inhibition ([6]; at 100.0 µM): 85% (active)
growth inhibition ([7]; at 1.2 µM): 4%
growth inhibition ([7]; at 3.7 µM): 10%
growth inhibition ([7]; at 11.0 µM): 29%
growth inhibition ([7]; at 33.0 µM): 80% (active)
growth inhibition ([7]; at 100.0 µM): 94% (active)
growth inhibition [8, 17]: 5%
growth inhibition [8, 18]: 79% (active)
growth inhibition ([8]; at 50.0 µM): 46.8%
growth inhibition ([9]; at 1.2 µM): -3%
growth inhibition ([9]; at 3.7 µM): 3%
growth inhibition ([9]; at 11.0 µM): 2%
growth inhibition ([9]; at 33.0 µM): 8%
growth inhibition ([9]; at 100.0 µM): 25%
growth inhibition [10, 17]: 42%
growth inhibition [10, 18]: 98% (active)
growth inhibition ([10]; at 50.0 µM): 66.2%
growth inhibition ([11]; at 1.2 µM): -2%
growth inhibition ([11]; at 3.7 µM): -2%
growth inhibition [11, 17]: 91% (active)
growth inhibition ([11]; at 11.0 µM): -4%
growth inhibition ([11]; at 33.0 µM): 1%
growth inhibition [11, 18]: 100% (active)
growth inhibition ([11]; at 50.0 µM): -29%
growth inhibition ([11]; at 100.0 µM): 9%
growth inhibition ([12]; at 1.2 µM): 1%
growth inhibition ([12]; at 3.7 µM): 2%
growth inhibition ([12]; at 11.0 µM): 5%
growth inhibition ([12]; at 33.0 µM): 17%
growth inhibition ([12]; at 100.0 µM): 38%
growth inhibition ([13]; at 1.2 µM): 0%
growth inhibition ([13]; at 3.7 µM): 2%
growth inhibition ([13]; at 11.0 µM): 4%
growth inhibition ([13]; at 33.0 µM): 19%
growth inhibition ([13]; at 100.0 µM): 45%
growth inhibition ([14]; at 1.2 µM): 12%
growth inhibition ([14]; at 3.7 µM): 31%
growth inhibition ([14]; at 11.0 µM): 56%
growth inhibition ([14]; at 33.0 µM): 83% (active)
growth inhibition ([14]; at 100.0 µM): 90% (active)
growth inhibition [15, 17]: 7%
growth inhibition [15, 18]: 98% (active)
growth inhibition ([15]; at 50.0 µM): 68.5%
growth inhibition ([16]; at 1.2 µM): 62%
growth inhibition ([16]; at 3.7 µM): 82% (active)
growth inhibition ([16]; at 11.0 µM): 90% (active)
growth inhibition ([16]; at 33.0 µM): 93% (active)
growth inhibition ([16]; at 100.0 µM): 95% (active)
